# Source: publication PMC7862700, “An all-to-all approach to the identification of sequence-specific readers for epigenetic DNA modifications on cytosine”
# Assays:
# Assay in all cases: DAPPL (digital affinity profiling via proximity ligation, sequencing); 10 mM Tris-HCl pH 7.5, 50 mM NaCl, 1 mM DTT, 4% glycerol, room temperature, 30 min; GST-TFs on glutathione beads, 16-mer random dsDNA library, 0.1% formaldehyde crosslink after washing; high values mean tight binding
# [1] = biological target: T1, FLI1 (Homo sapiens, UniProt Q01543 1-452); settings: protein: recombinant; tags: N-terminal GST; dsDNA, one strand shown
# T1 sequence: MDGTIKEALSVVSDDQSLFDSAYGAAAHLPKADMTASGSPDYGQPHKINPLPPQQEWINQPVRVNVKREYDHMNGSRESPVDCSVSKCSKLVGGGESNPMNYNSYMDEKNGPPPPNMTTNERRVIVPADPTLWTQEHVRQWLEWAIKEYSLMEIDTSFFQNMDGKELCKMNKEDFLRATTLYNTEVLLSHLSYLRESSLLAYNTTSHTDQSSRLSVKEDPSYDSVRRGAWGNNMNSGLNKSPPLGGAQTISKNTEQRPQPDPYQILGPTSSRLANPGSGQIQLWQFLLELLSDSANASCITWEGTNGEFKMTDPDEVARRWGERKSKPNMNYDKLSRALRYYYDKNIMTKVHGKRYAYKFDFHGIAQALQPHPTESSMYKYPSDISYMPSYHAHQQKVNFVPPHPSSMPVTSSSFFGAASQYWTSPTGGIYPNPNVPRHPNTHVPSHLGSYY
# Summary of the method: (§1)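 Pools of DNA-barcoded human transcription factors, expressed in yeast as GST fusions on glutathione beads and combined with a tag-only sample, were incubated with 200 nmole of a 16-mer random double-stranded DNA library. Incubation took 30 min at room temperature in Tris/NaCl/DTT/glycerol buffer and was followed by washing, 0.1% formaldehyde crosslinking, proximity ligation (BsaI/T4 ligase, 1 h, 37 °C), PCR amplification and sequencing on an Illumina NextSeq500. Binding signal is the ratio of a hexamer's read frequency for a factor to its frequency for the tag-only sample.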
# [2] = biological target: T2, ELK1 (Homo sapiens, UniProt P19419 1-428); settings: protein: recombinant; tags: N-terminal GST; dsDNA, one strand shown
# T2 sequence: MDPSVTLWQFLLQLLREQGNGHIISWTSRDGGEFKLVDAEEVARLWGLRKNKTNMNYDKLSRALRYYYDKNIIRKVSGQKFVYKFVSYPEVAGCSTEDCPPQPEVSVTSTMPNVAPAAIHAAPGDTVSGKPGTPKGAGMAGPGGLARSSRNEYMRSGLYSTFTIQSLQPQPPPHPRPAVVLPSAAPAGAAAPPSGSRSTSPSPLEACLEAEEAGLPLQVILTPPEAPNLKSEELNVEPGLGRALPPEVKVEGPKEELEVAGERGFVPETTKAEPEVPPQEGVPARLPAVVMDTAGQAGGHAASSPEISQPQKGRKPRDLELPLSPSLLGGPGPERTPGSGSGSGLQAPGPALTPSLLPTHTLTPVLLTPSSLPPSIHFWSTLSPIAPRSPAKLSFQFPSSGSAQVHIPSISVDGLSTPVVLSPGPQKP
# Summary of the method: as §1
# [3] = biological target: T3, GABPA (Homo sapiens, UniProt Q06546 1-454); settings: protein: recombinant; tags: N-terminal GST; dsDNA, one strand shown
# T3 sequence: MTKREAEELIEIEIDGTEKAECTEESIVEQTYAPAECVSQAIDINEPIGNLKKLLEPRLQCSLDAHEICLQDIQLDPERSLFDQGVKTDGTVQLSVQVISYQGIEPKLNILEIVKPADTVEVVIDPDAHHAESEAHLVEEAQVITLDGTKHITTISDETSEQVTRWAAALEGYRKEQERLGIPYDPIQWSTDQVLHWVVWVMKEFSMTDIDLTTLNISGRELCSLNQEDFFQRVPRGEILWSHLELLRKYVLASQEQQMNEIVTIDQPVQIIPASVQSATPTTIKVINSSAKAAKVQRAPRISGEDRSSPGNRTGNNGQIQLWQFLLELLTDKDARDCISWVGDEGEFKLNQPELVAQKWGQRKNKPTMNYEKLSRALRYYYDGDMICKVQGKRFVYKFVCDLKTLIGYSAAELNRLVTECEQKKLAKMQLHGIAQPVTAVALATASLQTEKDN
# Summary of the method: as §1
# [4] = biological target: T4, ERG (Homo sapiens, UniProt P11308 1-479); settings: protein: recombinant; tags: N-terminal GST; dsDNA, one strand shown
# T4 sequence: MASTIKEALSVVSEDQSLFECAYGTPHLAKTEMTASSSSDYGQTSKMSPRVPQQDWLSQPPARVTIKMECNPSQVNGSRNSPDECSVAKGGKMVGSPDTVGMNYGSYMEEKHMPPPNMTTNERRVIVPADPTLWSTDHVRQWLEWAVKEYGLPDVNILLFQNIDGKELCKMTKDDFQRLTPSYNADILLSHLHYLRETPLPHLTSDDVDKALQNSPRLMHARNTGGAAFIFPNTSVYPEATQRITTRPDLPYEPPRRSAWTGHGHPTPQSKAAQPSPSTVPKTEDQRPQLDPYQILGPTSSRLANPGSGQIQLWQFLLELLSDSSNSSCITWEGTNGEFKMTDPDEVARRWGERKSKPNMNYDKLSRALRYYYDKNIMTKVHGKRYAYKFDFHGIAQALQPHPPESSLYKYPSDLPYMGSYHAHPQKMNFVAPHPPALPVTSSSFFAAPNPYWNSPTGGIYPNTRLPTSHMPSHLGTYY
# Summary of the method: as §1
# [5] = biological target: ELF1 (Homo sapiens, UniProt P32519 1-619); settings: protein: recombinant; tags: N-terminal GST; dsDNA, one strand shown
# Summary of the method: as §1
# [6] = biological target: T5, EHF (Homo sapiens, UniProt Q9NZC4 1-300); settings: protein: recombinant; tags: N-terminal GST; dsDNA, one strand shown
# T5 sequence: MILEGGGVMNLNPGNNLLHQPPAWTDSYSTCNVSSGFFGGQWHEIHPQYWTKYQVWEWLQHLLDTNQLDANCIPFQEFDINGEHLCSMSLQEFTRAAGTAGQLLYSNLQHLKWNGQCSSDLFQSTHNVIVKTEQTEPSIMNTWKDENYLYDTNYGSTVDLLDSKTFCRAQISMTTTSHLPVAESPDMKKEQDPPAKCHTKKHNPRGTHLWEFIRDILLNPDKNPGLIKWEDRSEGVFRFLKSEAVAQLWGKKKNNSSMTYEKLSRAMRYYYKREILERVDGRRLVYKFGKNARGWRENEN
# Summary of the method: as §1
# [7] = biological target: SPI1 (Homo sapiens, UniProt P17947 1-270); settings: protein: recombinant; tags: N-terminal GST; dsDNA, one strand shown
# Summary of the method: as §1
# [8] = biological target: SPIB (Homo sapiens, UniProt Q01892 1-262); settings: protein: recombinant; tags: N-terminal GST; dsDNA, one strand shown
# Summary of the method: as §1
# [9] = biological target: T6, ELK3 (Homo sapiens, UniProt P41970 1-407); settings: protein: recombinant; tags: N-terminal GST; dsDNA, one strand shown
# T6 sequence: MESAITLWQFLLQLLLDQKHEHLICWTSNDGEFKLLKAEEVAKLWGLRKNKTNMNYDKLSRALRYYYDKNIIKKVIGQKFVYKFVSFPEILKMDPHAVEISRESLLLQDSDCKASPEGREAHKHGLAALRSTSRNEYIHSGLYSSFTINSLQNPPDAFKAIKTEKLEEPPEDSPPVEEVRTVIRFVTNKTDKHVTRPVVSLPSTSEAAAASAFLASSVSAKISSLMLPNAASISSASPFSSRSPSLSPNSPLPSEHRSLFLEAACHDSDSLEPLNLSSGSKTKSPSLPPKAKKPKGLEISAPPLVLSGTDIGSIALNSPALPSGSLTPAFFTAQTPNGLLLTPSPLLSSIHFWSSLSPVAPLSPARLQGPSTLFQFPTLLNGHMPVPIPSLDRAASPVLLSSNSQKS
# Summary of the method: as §1
# [10] = biological target: T7, FEV (Homo sapiens, UniProt Q99581 1-238); settings: protein: recombinant; tags: N-terminal GST; dsDNA, one strand shown
# T7 sequence: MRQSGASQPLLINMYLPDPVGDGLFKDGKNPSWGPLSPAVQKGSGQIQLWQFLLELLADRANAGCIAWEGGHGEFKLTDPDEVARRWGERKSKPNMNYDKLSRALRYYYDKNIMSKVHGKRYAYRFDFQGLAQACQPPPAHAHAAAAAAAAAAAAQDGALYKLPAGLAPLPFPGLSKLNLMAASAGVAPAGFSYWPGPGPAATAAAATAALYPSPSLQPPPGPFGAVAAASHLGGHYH
# Summary of the method: as §1
# [11] = biological target: ETV5 (Homo sapiens, UniProt P41161 1-510); settings: protein: recombinant; tags: N-terminal GST; dsDNA, one strand shown
# Summary of the method: as §1
# [12] = biological target: HSF1 (Homo sapiens, UniProt Q00613 1-529); settings: protein: recombinant; tags: N-terminal GST; chain copies: 3; dsDNA, one strand shown
# Summary of the method: as §1
# [13] = biological target: T8, SPIC (Homo sapiens, UniProt Q8N5J4 1-248); settings: protein: recombinant; tags: N-terminal GST; dsDNA, one strand shown
# T8 sequence: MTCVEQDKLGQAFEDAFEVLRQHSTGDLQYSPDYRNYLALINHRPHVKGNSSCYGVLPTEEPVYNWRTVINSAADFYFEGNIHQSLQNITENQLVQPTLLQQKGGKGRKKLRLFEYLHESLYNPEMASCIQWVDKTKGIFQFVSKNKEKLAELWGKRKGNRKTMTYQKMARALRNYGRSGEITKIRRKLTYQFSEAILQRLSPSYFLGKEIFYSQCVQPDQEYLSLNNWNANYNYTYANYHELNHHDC
# Summary of the method: as §1
# [14] = biological target: ELF4 (Homo sapiens, UniProt Q99607 1-663); settings: protein: recombinant; tags: N-terminal GST; dsDNA, one strand shown
# Summary of the method: as §1
# [15] = biological target: T9, ELK4 (Homo sapiens, UniProt P28324-2 1-405); settings: protein: recombinant; tags: N-terminal GST; dsDNA, one strand shown
# T9 sequence: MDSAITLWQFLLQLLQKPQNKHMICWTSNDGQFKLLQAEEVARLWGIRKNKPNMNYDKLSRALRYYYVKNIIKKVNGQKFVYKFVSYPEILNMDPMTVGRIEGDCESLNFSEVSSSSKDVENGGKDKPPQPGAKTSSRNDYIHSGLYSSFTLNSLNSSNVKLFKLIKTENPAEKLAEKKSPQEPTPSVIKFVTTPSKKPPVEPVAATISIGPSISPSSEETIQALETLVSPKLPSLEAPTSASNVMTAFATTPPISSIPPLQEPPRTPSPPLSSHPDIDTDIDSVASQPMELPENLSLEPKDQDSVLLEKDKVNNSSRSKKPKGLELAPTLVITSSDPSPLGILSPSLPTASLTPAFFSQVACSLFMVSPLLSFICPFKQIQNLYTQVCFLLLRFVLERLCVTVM
# Summary of the method: as §1
# [16] = biological target: T10, ETV2 (Homo sapiens, UniProt O00321 1-342); settings: protein: recombinant; tags: N-terminal GST; dsDNA, one strand shown
# T10 sequence: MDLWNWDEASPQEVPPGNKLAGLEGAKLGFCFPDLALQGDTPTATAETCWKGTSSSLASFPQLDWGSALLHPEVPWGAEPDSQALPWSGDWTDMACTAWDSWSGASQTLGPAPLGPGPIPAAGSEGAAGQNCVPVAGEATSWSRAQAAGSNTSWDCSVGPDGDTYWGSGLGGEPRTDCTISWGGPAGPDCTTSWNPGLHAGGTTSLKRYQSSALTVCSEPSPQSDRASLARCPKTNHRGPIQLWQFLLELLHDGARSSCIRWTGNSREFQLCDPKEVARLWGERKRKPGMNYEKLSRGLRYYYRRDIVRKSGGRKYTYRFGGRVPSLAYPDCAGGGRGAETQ
# Summary of the method: as §1
# [17] = biological target: T11, ELF3 (Homo sapiens, UniProt P78545 1-371); settings: protein: recombinant; tags: N-terminal GST; dsDNA, one strand shown
# T11 sequence: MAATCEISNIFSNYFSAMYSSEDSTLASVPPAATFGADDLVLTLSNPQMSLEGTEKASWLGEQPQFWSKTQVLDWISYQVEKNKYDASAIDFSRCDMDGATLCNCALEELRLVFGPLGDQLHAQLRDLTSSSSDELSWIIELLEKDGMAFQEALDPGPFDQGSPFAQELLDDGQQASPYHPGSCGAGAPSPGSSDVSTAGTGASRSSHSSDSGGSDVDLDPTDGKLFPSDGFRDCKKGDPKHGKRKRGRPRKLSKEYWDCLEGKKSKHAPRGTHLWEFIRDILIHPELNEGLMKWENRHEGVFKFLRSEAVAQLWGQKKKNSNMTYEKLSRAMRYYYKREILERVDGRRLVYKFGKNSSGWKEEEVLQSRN
# Summary of the method: as §1
# [18] = biological target: CRX (Homo sapiens, UniProt O43186 1-299); settings: protein: recombinant; tags: N-terminal GST; dsDNA, one strand shown
# Summary of the method: as §1
# [19] = biological target: ETV1 (Homo sapiens, UniProt P50549 1-477); settings: protein: recombinant; tags: N-terminal GST; dsDNA, one strand shown
# Summary of the method: as §1
# Sequence of ETV1 (P50549 whole entry): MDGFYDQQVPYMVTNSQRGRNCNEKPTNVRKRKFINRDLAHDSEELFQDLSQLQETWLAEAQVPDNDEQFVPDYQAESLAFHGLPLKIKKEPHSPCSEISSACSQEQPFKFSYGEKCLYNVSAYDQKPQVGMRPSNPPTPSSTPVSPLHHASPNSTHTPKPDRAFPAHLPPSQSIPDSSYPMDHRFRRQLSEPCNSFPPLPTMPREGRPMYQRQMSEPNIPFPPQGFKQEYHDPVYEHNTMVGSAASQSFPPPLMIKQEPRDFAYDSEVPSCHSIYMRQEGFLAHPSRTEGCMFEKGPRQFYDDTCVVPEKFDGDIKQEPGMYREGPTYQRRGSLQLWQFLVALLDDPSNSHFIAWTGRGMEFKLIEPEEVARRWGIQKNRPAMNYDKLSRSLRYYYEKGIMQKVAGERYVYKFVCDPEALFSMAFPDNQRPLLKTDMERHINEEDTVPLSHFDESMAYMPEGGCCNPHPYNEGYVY
# Sequence of ELF4 (Q99607 whole entry): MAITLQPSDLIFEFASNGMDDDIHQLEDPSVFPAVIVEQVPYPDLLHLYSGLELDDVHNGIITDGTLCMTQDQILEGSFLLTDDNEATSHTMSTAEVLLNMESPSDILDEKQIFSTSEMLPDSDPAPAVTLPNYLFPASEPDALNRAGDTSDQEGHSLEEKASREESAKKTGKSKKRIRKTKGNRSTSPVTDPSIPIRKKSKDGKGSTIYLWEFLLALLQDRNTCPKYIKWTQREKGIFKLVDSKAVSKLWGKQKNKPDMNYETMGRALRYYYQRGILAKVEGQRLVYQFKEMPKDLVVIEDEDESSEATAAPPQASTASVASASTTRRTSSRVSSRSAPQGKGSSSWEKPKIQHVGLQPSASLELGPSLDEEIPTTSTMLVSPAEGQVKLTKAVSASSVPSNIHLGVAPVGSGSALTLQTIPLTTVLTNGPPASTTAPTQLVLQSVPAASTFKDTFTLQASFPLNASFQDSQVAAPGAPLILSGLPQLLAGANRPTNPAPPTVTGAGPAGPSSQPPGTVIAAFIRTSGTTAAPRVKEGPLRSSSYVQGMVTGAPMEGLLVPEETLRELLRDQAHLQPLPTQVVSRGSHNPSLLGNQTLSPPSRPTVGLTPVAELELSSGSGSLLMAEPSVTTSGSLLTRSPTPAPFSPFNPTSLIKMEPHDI
# Sequence of HSF1 (Q00613 whole entry): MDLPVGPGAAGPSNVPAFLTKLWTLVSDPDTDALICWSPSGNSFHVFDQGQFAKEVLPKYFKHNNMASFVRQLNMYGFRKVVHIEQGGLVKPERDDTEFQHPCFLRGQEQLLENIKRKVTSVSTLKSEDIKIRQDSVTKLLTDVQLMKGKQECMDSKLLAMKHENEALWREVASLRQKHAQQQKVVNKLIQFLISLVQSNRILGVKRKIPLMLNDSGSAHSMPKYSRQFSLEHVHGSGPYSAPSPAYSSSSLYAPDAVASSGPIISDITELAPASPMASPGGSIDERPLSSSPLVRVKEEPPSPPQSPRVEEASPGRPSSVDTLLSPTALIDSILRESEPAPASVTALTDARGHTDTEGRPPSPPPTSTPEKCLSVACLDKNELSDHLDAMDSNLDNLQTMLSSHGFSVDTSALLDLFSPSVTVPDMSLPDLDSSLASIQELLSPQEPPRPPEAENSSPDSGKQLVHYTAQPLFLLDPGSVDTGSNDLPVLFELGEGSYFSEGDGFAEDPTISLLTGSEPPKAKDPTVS
# Sequence of ELF1 (P32519 whole entry): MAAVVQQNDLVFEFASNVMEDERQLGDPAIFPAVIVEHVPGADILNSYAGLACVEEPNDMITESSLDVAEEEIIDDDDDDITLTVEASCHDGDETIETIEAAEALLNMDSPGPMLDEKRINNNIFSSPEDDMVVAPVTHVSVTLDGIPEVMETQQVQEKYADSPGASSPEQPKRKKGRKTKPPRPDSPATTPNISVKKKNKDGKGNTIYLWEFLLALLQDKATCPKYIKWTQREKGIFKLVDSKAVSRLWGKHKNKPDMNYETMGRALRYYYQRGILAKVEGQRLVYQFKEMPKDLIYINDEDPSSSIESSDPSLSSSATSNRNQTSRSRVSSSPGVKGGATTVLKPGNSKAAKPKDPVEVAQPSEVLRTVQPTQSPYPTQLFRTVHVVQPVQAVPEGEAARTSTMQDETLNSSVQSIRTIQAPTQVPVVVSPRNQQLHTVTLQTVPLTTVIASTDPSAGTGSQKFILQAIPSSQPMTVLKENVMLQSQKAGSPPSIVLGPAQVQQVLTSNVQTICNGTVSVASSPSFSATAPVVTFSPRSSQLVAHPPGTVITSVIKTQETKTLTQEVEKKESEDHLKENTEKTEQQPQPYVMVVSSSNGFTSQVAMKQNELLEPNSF
# Sequence of CRX (O43186 whole entry): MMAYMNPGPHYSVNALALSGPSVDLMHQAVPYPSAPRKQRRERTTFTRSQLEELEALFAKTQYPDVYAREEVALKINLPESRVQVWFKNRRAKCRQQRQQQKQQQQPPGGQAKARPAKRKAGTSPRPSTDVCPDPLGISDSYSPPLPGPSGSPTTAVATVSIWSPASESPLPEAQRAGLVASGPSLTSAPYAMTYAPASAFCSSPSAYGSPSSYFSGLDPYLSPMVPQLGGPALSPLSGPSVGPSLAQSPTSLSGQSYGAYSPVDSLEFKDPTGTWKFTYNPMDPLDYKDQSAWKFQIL
# Sequence of SPIB (Q01892 whole entry): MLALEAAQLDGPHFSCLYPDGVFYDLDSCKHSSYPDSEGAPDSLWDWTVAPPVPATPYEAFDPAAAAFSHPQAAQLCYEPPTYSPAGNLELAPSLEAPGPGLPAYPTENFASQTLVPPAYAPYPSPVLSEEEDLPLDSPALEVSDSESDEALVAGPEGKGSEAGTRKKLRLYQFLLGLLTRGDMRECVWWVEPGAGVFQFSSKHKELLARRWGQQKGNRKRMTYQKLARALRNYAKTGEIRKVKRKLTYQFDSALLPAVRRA
# Sequence of ETV5 (P41161 whole entry): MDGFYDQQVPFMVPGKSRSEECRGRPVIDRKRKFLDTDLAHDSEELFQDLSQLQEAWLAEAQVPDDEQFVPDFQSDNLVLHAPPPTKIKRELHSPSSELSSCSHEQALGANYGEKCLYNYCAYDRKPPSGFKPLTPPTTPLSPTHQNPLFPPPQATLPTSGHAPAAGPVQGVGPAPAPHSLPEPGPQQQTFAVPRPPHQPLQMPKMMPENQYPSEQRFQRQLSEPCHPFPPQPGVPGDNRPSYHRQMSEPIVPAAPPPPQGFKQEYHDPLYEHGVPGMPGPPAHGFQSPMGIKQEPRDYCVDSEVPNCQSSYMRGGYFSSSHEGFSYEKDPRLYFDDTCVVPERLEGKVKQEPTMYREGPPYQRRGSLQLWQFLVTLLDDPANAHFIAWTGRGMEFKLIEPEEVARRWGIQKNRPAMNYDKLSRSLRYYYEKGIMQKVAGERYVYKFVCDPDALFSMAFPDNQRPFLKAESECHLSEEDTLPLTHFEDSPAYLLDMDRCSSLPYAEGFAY
sequence,measurement,setting,value
CTTAGT,binding signal,[1],"1.17 fold enrichment (6-mer frequency, TF over GST control)"
same,binding signal,[2],"1.17 fold enrichment (6-mer frequency, TF over GST control)"
same,binding signal,[3],"1.2 fold enrichment (6-mer frequency, TF over GST control)"
same,binding signal,[4],"1.18 fold enrichment (6-mer frequency, TF over GST control)"
same,binding signal,[5],"1.25 fold enrichment (6-mer frequency, TF over GST control)"
same,binding signal,[6],"1.22 fold enrichment (6-mer frequency, TF over GST control)"
same,binding signal,[7],"1.07 fold enrichment (6-mer frequency, TF over GST control)"
same,binding signal,[8],"1.19 fold enrichment (6-mer frequency, TF over GST control)"
same,binding signal,[9],"1.19 fold enrichment (6-mer frequency, TF over GST control)"
same,binding signal,[10],"1.13 fold enrichment (6-mer frequency, TF over GST control)"
same,binding signal,[11],"1.3 fold enrichment (6-mer frequency, TF over GST control)"
same,binding signal,[12],"1.49 fold enrichment (6-mer frequency, TF over GST control)"
same,binding signal,[13],"1.09 fold enrichment (6-mer frequency, TF over GST control)"
same,binding signal,[14],"1.26 fold enrichment (6-mer frequency, TF over GST control)"
same,binding signal,[15],"1.12 fold enrichment (6-mer frequency, TF over GST control)"
same,binding signal,[16],"1.06 fold enrichment (6-mer frequency, TF over GST control)"
same,binding signal,[17],"1.18 fold enrichment (6-mer frequency, TF over GST control)"
same,binding signal,[18],"1.98 fold enrichment (6-mer frequency, TF over GST control)"
same,binding signal,[19],"1.17 fold enrichment (6-mer frequency, TF over GST control)"
